Reference: the supplement of paper PMC10646978
± gives the standard deviation.

Experiments:
Conditions in all cases: modulator concentration 10 µM
[1] = tested on: RAW-Dual (murine macrophage reporter line); experiment: NF-kB reporter (SEAP) activity fold change vs agonist alone; higher = enhanced NF-kB activity
Procedure, shortened: (§1)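 Overnight stimulation with a PRR agonist followed pre-incubation for 1 hour at 37 °C with compound at 10 μM final. This was done in RAW-Dual murine macrophage reporter cells seeded at 50 000 per well in 384-well plates. NF-κB (SEAP, QUANTI-Blue absorbance at 620 nm) and IRF (Lucia luciferase, QUANTI-Luc luminescence) were read from the supernatant. Each reporter's fold change relative to the mean agonist-only control on the same plate was averaged over replicate plates.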

[2] = tested on: RAW-Dual (murine macrophage reporter line); experiment: IRF reporter (Lucia luciferase) activity fold change vs agonist alone; higher = enhanced IRF activity
Procedure, shortened: as §1

[3] = tested on: RAW-Dual (murine macrophage reporter line); experiment: viability score (confluency relative to resting cells, overnight) (fraction); higher = more viable, active = viable (0.7 or more)
Procedure, shortened: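 RAW-Dual macrophages in 384-well plates were incubated overnight with compound, final concentration 10 μM. Confluency images from IncuCyte were processed in IncuCyte software into two masks covering all imaged wells. The viability score is each well's confluency relative to resting cells, and a compound met the cutoff when both masks exceeded 70% of resting cells.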

[4] = agonist: CpG ODN 1826 0.5 ug/mL

Row | Compound | NF-kB reporter [1, 4] | NF-kB reporter ([1]; agonist: LPS 0.1 ug/mL) | NF-kB reporter ([1]; agonist: MPLA […]) | IRF reporter ([2]; agonist: 3'3'-cGAMP 10 ug/mL) | IRF reporter ([2]; agonist: LPS 0.1 ug/mL) | IRF reporter ([2]; agonist: MPLA […]) | viability score [3]
1 | O=C(Nc1ccc([N+](=O)[O-])cc1Cl)c1ccc([N+](=O)[O-])cc1 | 0.961 ± 0.083 | 1.07 ± 0.069 | 0.937 ± 0.06 | 0.937 ± 0.032 | 1.48 ± 0.11 | 1.23 ± 0.3 | 1.01 (active)
2 | CCCN1CCC(NCCc2ccc(Cl)cc2)CC1 | 1.18 ± 0.069 | 0.97 ± 0.081 | 1.1 ± 0.036 | 0.761 ± 0.028 | 0.994 ± 0.065 | 0.943 ± 0.11 | 0.995 (active)
3 | Cc1ccc(C(=O)NC2CCN(c3ccc4nncn4n3)C2)c(C)c1 (configuration not stated) | 0.957 ± 0.13 | 1.02 ± 0.081 | 1.15 ± 0.15 | 1.03 ± 0.066 | 0.995 ± 0.18 | 0.935 ± 0.42 | 1 (active)
4 | COC(=O)C1=CN(CC2CCCO2)C=C(C(=O)OC)C1c1cccc(Cl)c1 (configuration not stated) | 0.59 ± 0.053 | 0.736 ± 0.065 | 0.83 ± 0.072 | 0.82 ± 0.037 | 1.17 ± 0.069 | 1.1 ± 0.093 | 0.994 (active)
5 | CS(=O)(=O)N(Cc1ccccc1)c1ccc(C(=O)NCCSCc2ccc(Cl)cc2)cc1 | 0.924 ± 0.099 | 0.976 ± 0.062 | 1.01 ± 0.097 | 1.01 ± 0.028 | 1.54 ± 0.25 | 1.13 ± 0.14 | 1.01 (active)
6 | FC(F)(F)c1ccc(CN2CCCC(c3nc4ccccc4[nH]3)C2)cc1 (configuration not stated) | 0.701 ± 0.27 | 0.876 ± 0.21 | 0.555 ± 0.2 | 0.693 ± 0.32 | 0.829 ± 0.19 | 0.967 ± 0.23 | 0.903 (active)
7 | Cc1ccc(C(=O)c2ccc(CC(=O)O)n2C)cc1 | 0.949 ± 0.071 | 1.01 ± 0.064 | 1.02 ± 0.048 | 0.995 ± 0.086 | 0.993 ± 0.1 | 1.02 ± 0.092 | 1 (active)
8 | CCCCN(CCCC)S(=O)(=O)c1ccc(N2CCCC2=O)c([N+](=O)[O-])c1 | 1.02 ± 0.12 | 1.07 ± 0.071 | 1 ± 0.062 | 0.975 ± 0.15 | 1.1 ± 0.13 | 1.13 ± 0.27 | 1 (active)
9 | CC#C[C@]1(O)CC[C@H]2[C@@H]3CCC4=CC(=O)CCC4=C3[C@@H](c3ccc(N(C)C)cc3)C[C@@]21C | 0.955 ± 0.093 | 0.722 ± 0.15 | 1.39 ± 0.15 | 0.863 ± 0.048 | 0.868 ± 0.033 | 1.05 ± 0.31 | 1 (active)
10 | O=C(CCCCCCNC(=O)c1cnc(N(c2ccccc2)c2ccccc2)nc1)NO | 1.14 ± 0.067 | 0.318 ± 0.026 | 0.797 ± 0.15 | 0.954 ± 0.08 | 2.78 ± 0.69 | 3.16 ± 1 | 0.95 (active)
11 | Cc1nnc(NC(=O)c2cccc([N+](=O)[O-])c2)s1 | 1.03 ± 0.084 | 0.97 ± 0.093 | 0.999 ± 0.038 | 1.05 ± 0.25 | 1.06 ± 0.049 | 1.09 ± 0.15 | 1 (active)
12 | OCC(CO)N[C@H]1C[C@](O)(CO)[C@@H](O)[C@H](O)[C@H]1O | 0.913 ± 0.054 | 0.924 ± 0.074 | 0.916 ± 0.046 | 0.908 ± 0.058 | 1.04 ± 0.065 | 0.884 ± 0.07 | 1 (active)
13 | O=S(=O)(c1ccc(F)cc1)N1CCC(c2nc3ccccc3[nH]2)CC1 | 1.19 ± 0.085 | 1.08 ± 0.082 | 1.03 ± 0.028 | 0.913 ± 0.033 | 1.01 ± 0.093 | 0.997 ± 0.15 | 0.964 (active)
14 | COC(=O)Nc1nc2cc(S(=O)c3ccccc3)ccc2[nH]1 (configuration not stated) [Prestw-1459] | 1.03 ± 0.087 | 0.896 ± 0.079 | 0.932 ± 0.051 | 0.896 ± 0.04 | 0.825 ± 0.13 | 0.884 ± 0.23 | 0.999 (active)
15 | CC(C)CN(C[C@@H](O)[C@H](Cc1ccccc1)NC(=O)O[C@H]1CO[C@H]2OCC[C@H]21)S(=O)(=O)c1ccc(N)cc1 | 1.74 ± 0.13 | 1.08 ± 0.054 | 1.85 ± 0.069 | 0.916 ± 0.053 | 1.04 ± 0.071 | 1.02 ± 0.1 | 0.997 (active)
16 | O=C(OC(=Cc1nccn1Cc1ccc(Cl)cc1)c1ccccc1)c1ccccc1 | 0.323 ± 0.021 | 0.481 ± 0.05 | 0.394 ± 0.026 | 0.37 ± 0.015 | 1.36 ± 0.12 | 1.51 ± 0.13 | 0.973 (active)
17 | COC(=O)C1=C(C)NC(=O)CC1c1c(F)cccc1Cl (configuration not stated) | 0.986 ± 0.083 | 0.993 ± 0.087 | 0.975 ± 0.041 | 0.87 ± 0.032 | 1.03 ± 0.091 | 1.06 ± 0.14 | 0.995 (active)
18 | COc1ccccc1C=C(C#N)c1nc(-c2cc3cc(Br)ccc3oc2=O)cs1 | 0.951 ± 0.08 | 0.962 ± 0.075 | 0.943 ± 0.089 | 0.972 ± 0.069 | 1.31 ± 0.18 | 1.58 ± 0.27 | 1.02 (active)
19 | CCCOc1ccc(C=C2SC(N3CCN(c4ccccc4C)CC3)=NC2=O)cc1 | 1.06 ± 0.079 | 0.989 ± 0.078 | 0.975 ± 0.061 | 0.954 ± 0.049 | 0.988 ± 0.051 | 0.968 ± 0.14 | 1 (active)
20 | CC1=CC(C)C2(COC(c3cccnc3)OC2)C(C)C1 (configuration not stated) | 0.876 ± 0.067 | 0.788 ± 0.12 | 0.695 ± 0.065 | 0.967 ± 0.033 | 1.15 ± 0.18 | 1.1 ± 0.19 | 0.388 (inactive)
21 | CS(=O)(=O)O.Cc1ccc(N(CC2=NCCN2)c2cccc(O)c2)cc1 | 0.981 ± 0.19 | 1.03 ± 0.34 | 0.957 ± 0.09 | 0.628 ± 0.019 | 1.09 ± 0.28 | 1.04 ± 0.08 | 1 (active)
22 | COc1ccc(-c2nc3c4cnn(-c5ccc(C)cc5C)c4ncn3n2)c(O)c1 | 1.03 ± 0.058 | 1.1 ± 0.086 | 0.991 ± 0.11 | 1.05 ± 0.059 | 1.25 ± 0.14 | 1.09 ± 0.27 | 1 (active)
23 | Cc1nnc(NN=Cc2ccc(O)c([N+](=O)[O-])c2)[nH]c1=O | 1.07 ± 0.14 | 1.01 ± 0.097 | 1.03 ± 0.035 | 0.98 ± 0.045 | 0.979 ± 0.14 | 1.01 ± 0.25 | 0.992 (active)
24 | O=C(NCc1nc(C2CCCCC2)cs1)c1ccc(F)cc1 | 0.898 ± 0.05 | 1.16 ± 0.11 | 0.918 ± 0.047 | 1.03 ± 0.063 | 1.26 ± 0.094 | 1.1 ± 0.09 | 0.931 (active)
25 | O=C(CSC1CC(=O)N(c2ccc(C(=O)O)cc2)C1=O)Nc1ccc(Cl)cc1 (configuration not stated) | 0.921 ± 0.11 | 0.931 ± 0.16 | 1.05 ± 0.046 | 0.396 ± 0.085 | 0.99 ± 0.045 | 0.982 ± 0.12 | 1 (active)
26 | C=CC(=O)Nc1cccc(Oc2nc(Nc3ccc(N4CCN(C)CC4)cc3)nc3ccsc23)c1 | 0.0541 ± 0.0029 | 0.0574 ± 0.0052 | 0.184 ± 0.036 | 0.0243 ± 0.0019 | 0.0856 ± 0.0056 | 0.0904 ± 0.035 | 0.0526 (inactive)
